36 compounds from PubChem BioAssay (Tox21) can be followed below.

The structures appear in SMILES notation. Values joined by “and” are separate entries in the source; they are usually repeats but may differ in a detail not shown here. Identical values can stand only once. Results filed as inconclusive are left out. A call without a number means that no potency is given here. More than one record can exist for a structure, and the calls need not agree. Active and inactive are the calls of the source. The call rests on the fitted dose curve; in most records, active means well fitted inhibition curve with a large enough effect in the repeat runs; inconclusive means weak or mixed curves; inactive means no such curve, though single readings can be large or run the other way.
Potency means the concentration at half of the fitted maximal effect.

The test is described as follows: qHTS assay to identify small molecule antagonists of the estrogen related receptor (ERR) signaling pathway from Tox21 library (AID 1224848). Further: nearly all actives have a fitted effect of over 50% in size. The settings on record: ERR reporter cell line, luciferase antagonist mode, 18 h; series mostly up to 92.4 µM. The text has this: U.S. Tox21 Program National Center for Advancing Translational Sciences [NCATS] NIH Chemical Genomics Center [NCGC] U.S. Environmental Protection Agency [EPA] National Institutes of Environmental Health Sciences [NIEHS] National Toxicology Program [NTP] U.S. Food and Drug Administration [FDA] Tox21 Assay Overview: Estrogen related receptors (ERRs), the first orphan nuclear receptors discovered, play an important role in the control of cellular energy metabolism. ERRs are required for high-energy production in response to the environmental challenges. ERR-alpha was also identified as an adverse marker for breast cancer progression; ERR-alpha-positive tumors have a poor prognosis. To screen and to identify environmental compounds that perturb the ERR signaling pathways could provide valuable information for potential therapeutic or preventive measures in the treatment of metabolic disease. For identifying ERR antagonists, ERR cell line (provided by NTP) has been used to screen Tox21 10K library.
Tox21 Assay Protocol Summary: The ERR cells were dispensed at 2,000 cells/5 ul/well in 1536-well white plates using a Multidrop dispenser. After the assay plates were incubated at a 37 C/5% CO2 incubator for 6 hours, 23 nL of compounds dissolved in DMSO, positive and negative controls or DMSO only was transferred to the assay plate by a pin tool. The plates were incubated at 37 C for 18 hours. 4 ul/well of One-Glo reagent was added into the assay plates using a Flying Reagent Dispenser. After 30-minute incubation at room temperature, the luminescence intensity in the plates was measured using a ViewLux plate reader.
(Quantitative high-throughput screening tests each substance at several concentrations.)
Take `COC(C)(C)CCCC(C)C/C=C/C(C)=C/C(=O)OC(C)C` (stereo unspecified): the Potency entry is “inactive”.
As for `ClC(Cl)c1ccccc1`, the entry is “inactive”; as for `Nc1ncc([N+](=O)[O-])s1`, “inactive”.
As for `C=CCN=C=S`, the Potency entry was “inactive”.
As to `COC(=O)Nc1cccc(OC(=O)Nc2cccc(C)c2)c1`, the Potency entry was “inactive”.
As for `O=[N+]([O-])c1ccc(Cl)c(Cl)c1`, the entry is “inactive”; as for `OCc1ccco1`, “inactive”; as for `Cc1ccc(N=C=O)cc1N=C=O`, “inactive”.
On to `Cc1cccc(N)c1`, for which the Potency result was “inactive”.
As for `Nc1nc(N)nc(NC2CC2)n1`, the entry is “inactive”; as for `Cc1cc(O)ccc1Cl`, “inactive”.
Turning to `CN(C)NC(=O)CCC(=O)O`, the Potency result was “inactive”.
As for `Cc1ccc(O)c(C)c1`, the entry is “inactive”.
The entry for `Cl[C@H]1OCCO[C@@H]1Cl` is “inactive”; for `O=P1(NCCCl)OCCCN1CCCl` (stereo unspecified) it is “inactive”.
Regarding `CNC(=O)O/N=C(\SC)C(=O)N(C)C`, the Potency result is “inactive”.
The entry for `O=C(O)c1cc(Oc2ccc(C(F)(F)F)cc2Cl)ccc1[N+](=O)[O-]` is “inactive”; for `COc1cc(-c2ccc(N)c(OC)c2)ccc1N` it is “inactive and 46.3 µM (active)”; for `C=CC(=O)OCC(CC)CCCC` (stereo unspecified) it is “inactive”.
As to `C=CC#N`, the Potency result was “inactive”.
As for `COc1nc(NC(C)C)nc(NC(C)C)n1`, the entry is “inactive”; as for `O=[N+]([O-])c1cc([As](=O)(O)O)ccc1O`, “inactive”; as for `O=C(O)Cc1ccccc1`, “inactive”.
The entry for `CC(C)(C)C(=O)CCl` is “inactive”; for `CNCC(O)c1ccc(O)cc1` (stereo unspecified) it is “inactive”.
`CC(C)c1cccc(C(C)C)c1O`: the Potency entry is “inactive”.
As for `CN(C)C(=O)Cl`, the entry is “inactive”.
As for `Cc1ccc(N)cc1`, the entry is “inactive”; as for `OC[C@@H](O)[C@H]1O[C@@H]2O[C@H](C(Cl)(Cl)Cl)O[C@@H]2[C@H]1O`, “inactive”.
The entry for `CCSC(=O)N1CCCCCC1` is “inactive”.
Take `C=C(C)C(=O)OCC(CC)CCCC` (stereo unspecified): the Potency was 24.8 µM (active) and inactive.
For the compound `Nc1cccc(Cl)c1`, the Potency result was “inactive”.
Take `CNC(=O)O/N=C/C(C)(C)SC`: the Potency result is “inactive”.
As for `OCCCCO`, the entry is “inactive”; as for `[N-]=[N+]=CC(=O)OC[C@H](N)C(=O)O`, “inactive”.
As to `CCNc1nc(Cl)nc(NC(C)C)n1`, the Potency entry was “inactive”.
